Measurements taken from PubChem BioAssay AID1851 (National Center for Advancing Translational Sciences (NCATS), 2009).
“And” between values parts separate entries of the source, which are not always exact repeats. Identical values can stand only once. The whole screen tested about 16,000 compounds, of which about 4,000 (25%) were called active. Roughly 26% stayed inconclusive and do not appear here. Calls follow the shape of the dose curve; as a rule, active = well fitted curve in the direction sought with a large enough effect; inconclusive = small, poorly fitted or top-dose-only effect, or effect the other way; inactive = no such curve, though single readings can be large or run the other way. Not all results are given here.

biological target: Cytochrome P450 2C9 (Homo sapiens) (UniProt P11712); assay: Cytochrome panel assay with activity outcomes; settings: recombinant CYP, pro-luciferin dealkylation, luminescence, p450-cyp2c9; series mostly up to 57.1 µM; activity, negative = inhibition: at the top concentration
% is scaled to controls: 0 for no effect and ±100 for the full control effect.

Chain of Cytochrome P450 2C9 (Homo sapiens) (P11712 whole entry, looked up): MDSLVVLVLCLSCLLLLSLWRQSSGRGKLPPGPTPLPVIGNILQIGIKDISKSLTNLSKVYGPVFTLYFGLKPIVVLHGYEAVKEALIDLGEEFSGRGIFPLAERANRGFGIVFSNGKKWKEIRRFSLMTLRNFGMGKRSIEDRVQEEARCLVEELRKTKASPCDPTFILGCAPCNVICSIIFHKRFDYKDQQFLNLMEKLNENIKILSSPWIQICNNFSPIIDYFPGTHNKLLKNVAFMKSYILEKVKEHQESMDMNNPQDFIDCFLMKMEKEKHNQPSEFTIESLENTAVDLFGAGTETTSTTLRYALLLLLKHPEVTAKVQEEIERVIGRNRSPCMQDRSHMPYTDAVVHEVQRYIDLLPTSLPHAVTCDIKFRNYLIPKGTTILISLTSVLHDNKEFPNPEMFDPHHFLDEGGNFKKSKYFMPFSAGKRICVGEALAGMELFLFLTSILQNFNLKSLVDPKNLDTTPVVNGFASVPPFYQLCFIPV

AC50, active:
CN(Cc1ccccc1)Cn1ccnc1 2.51 µM, CCOc1cccc(C2C(C(=O)c3ccc(C)o3)=C(O)C(=O)N2Cc2ccncc2)c1 (centres undefined) 12.6 µM, Cc1cc(OC(=O)c2ccc(Cl)cc2Cl)nc(C)n1 5.62 µM, COCC(=O)Oc1c(S(=O)(=O)c2ccc(C)cc2)c(C)nn1-c1ccccc1 1.78 µM, COc1ccccc1CCn1c(=O)c(-c2cccc(F)c2)nc2cncnc21 2.51 µM, Cc1cccc(NC(NC(=O)c2cccnc2)C(Cl)(Cl)Cl)c1 (centres undefined) 2.24 µM, CCOC(=O)c1[nH]c(C)c(C(=O)OCC(=O)N2c3ccccc3CC2C)c1C (centres undefined) 25.1 µM, CO/N=C(/CNC(=O)c1ccc(Cl)cc1Cl)c1ccc(Cl)cc1 1.12 µM, Cc1ccc(NC(=O)N/C=C/c2ccco2)cc1C 15.8 µM, COC(=O)c1c(NC(=O)c2ccco2)sc2c1CCC2 2.82 µM, O=Nc1c(O)n(Cc2ccc(Cl)c(Cl)c2)c2ccccc12 5.62 µM, COc1ccc(CONS(=O)(=O)c2ccc(NC(C)=O)cc2)cc1Cl 12.6 µM, COc1ccc(-c2cc(C3CCN(c4ccc(C(C)=O)cc4[N+](=O)[O-])CC3)[nH]n2)cc1 7.94 µM, O=C(Nn1cc(C(=O)N2CCN(c3ccccc3F)CC2)c2ccccc2c1=O)c1cnccn1 4.47 µM, O=C(c1ccccc1)c1c[nH]c(C(=O)NCc2cccnc2)c1 11.2 µM, CC(NC(=O)c1ccc(Cn2cc([N+](=O)[O-])cn2)o1)c1ccccc1 (centres undefined) 6.31 µM, COc1ccc(-c2nc(-c3cccc(C)c3)nc(N3CCN(C)CC3)c2C#N)cc1 7.94 µM, Cc1ccc(Cc2c(C)nc3nc(SCC(=O)NCc4ccco4)nn3c2C)cc1 10 µM, CCc1ccc(Nc2ncccc2C#N)cc1 17.8 µM, COc1ccccc1C(=O)N1CCN(c2ccccn2)CC1 14.1 µM, COc1cccc(=O)c2c(C)n(-c3cc(C)cc(C)c3)c(C)c12 3.98 µM, CCN(c1ccc(NC(=O)COC(=O)c2ccc3ccccc3n2)cc1)C(C)C 20 µM, COC(=O)c1ccc(NC(=S)N2CCN(Cc3cccc(C)c3)CC2)cc1 25.1 µM, COc1ccccc1CCn1c(=O)c(-c2cn(C)c3ccccc23)nc2cncnc21 0.316 µM, O=c1cnc2cnc(Oc3ccccc3)nc2n1Cc1cccs1 25.1 µM, O=C(c1cc(C(F)(F)F)cc(C(F)(F)F)c1)N1CCC2(CCN(Cc3nccs3)CC2)CC1 12.6 µM, Cc1ccc(S(=O)(=O)c2c(C)nn(C(C)(C)C)c2OC(=O)c2cccs2)cc1 3.16 µM, COc1cccc(Cn2c(=O)c(-c3cc(F)cc(F)c3)nc3cnc(N4CCNCC4)nc32)c1 7.94 µM, NCCCCNS(=O)(=O)c1ccc2c(Cl)cccc2c1 2 µM, Nc1c2c(=O)oc(-c3ccccc3)cc2nn1-c1ccccc1 10 µM

AC50, inactive:
CN(CCCNC(=O)c1ccc(/C=N/O)nc1)CCCN(C)Cc1ccccc1, OCCN1CCOCCOCCN(CCO)CCN(CCO)CC1, CCNc1ncc2nc(C)c(=O)n(C[C@H]3CCCO3)c2n1

activity, negative = inhibition, inactive:
CO[C@@H]1COC(=O)CCC[C@@H](C)[C@H](OC)COC(=O)[C@H](Cc2ccccc2)NC(=O)C/C=C\[C@H]1C -2.4% [at 11.4 µM], CC1(C)CC(=O)c2cn3ncnc3nc2C1 5.85%, Cn1c(CN2CCCC2)nc2cc(NC(=O)C3CCCCC3)ccc21 0.65%, CC1CCN(CCc2nc3cc(NC(=O)NC4CCCCC4)ccc3n2C)CC1 -16%, c1cncc(CNc2ncnc3ccc(-c4ccoc4)cc23)c1 0.357% [at 2.29 µM], CCc1cccc2c(C=C(C#N)C#N)cn(CC(=O)N3CCCCC3)c12 -10.4%, O=C1O[C@H](CN2CCOCC2)CN1/N=C\c1ccc([N+](=O)[O-])o1 8.64% [at 25.6 µM], C[C@@H](C[N+](C)(C)C)OC(N)=O 1.12% [at 25.6 µM], Cn1c(=O)c(-c2cc(F)cc(F)c2)nc2cncnc21 -20.8%, COc1ccc(-n2c(=O)c(-c3cccc(F)c3)nc3cncnc32)cc1 2.43%, COCCn1c(=O)c(-c2cccc(F)c2)nc2cncnc21 -29.5%, COCCn1c(=O)c(-c2cc(F)cc(F)c2)nc2cncnc21 4.81%, CN1CCN(c2ncnc3ccc(-c4ccccc4Cl)cc23)CC1 -20.9% [at 2.29 µM], CCCNc1[nH]c(=O)n(C)c(=O)c1N=O -18.2%, CC(C)(N)C(=O)N[C@@H]1C(=O)N2[C@@H]1SC(C)(C)[C@H]2C(=O)O 14.5% [at 11.4 µM], COc1ccccc1-c1cc(Nc2ccc(F)cc2)ncn1 -2.06% [at 2.29 µM], COCCN1C(=O)C(=O)/C(=C(/O)c2cccc(OC)c2)C1c1ccco1 (centres undefined) -10.9%, COCCCN1C(=O)C(=O)/C(=C(/O)c2ccc(OC)cc2C)C1c1cccnc1 (centres undefined) -3.89%, COc1ccc(C2C(C(=O)c3ccco3)=C(O)C(=O)N2Cc2cccnc2)cc1OC (centres undefined) 18%, CN(Cc1ccco1)c1ccnc(-c2cccnc2)n1 16.4% [at 2.29 µM], C[N+]1(C)CCO[C@](O)(c2ccccc2)C1 3.31% [at 11.4 µM], COc1ccc(COC(=O)N/N=C2/C[C@@H](O)[C@@H](O)[C@@H]3[C@@H]4C(=O)N(C(C)(C)C)C(=O)[C@H]4CC[C@@H]23)cc1 -5.52% [at 11.4 µM], CN(N=O)c1ccc(/C=C\c2ccnc3ccccc23)cc1 -6.97% [at 11.4 µM], CS(=O)(=O)Nc1cccc(-c2ccc3ncnc(N4CCNCC4)c3c2)c1 -12.1% [at 2.29 µM], O=S(=O)(O)c1ccc2cc(N=Nc3cc(S(=O)(=O)O)c4cccnc4c3O)ccc2c1 -4.09% [at 11.4 µM], CN1CCN(c2ncc3ncc(=O)n(Cc4cccs4)c3n2)CC1 -7.33%, CCC(=O)OCC(=O)[C@@]1(OC(=O)CC)[C@H](C)C[C@@H]2[C@H]3CCC4=CC(=O)C=C[C@]4(C)[C@]3(Cl)[C@@H](O)C[C@@]21C -6.62% [at 25.6 µM], COc1ccc(C(=O)N2CCC3(CC2)CN(C(=O)Nc2cccc(C#N)c2)C3)cc1 -1.23%, CN1CCc2cc(NC(=O)Nc3cccnc3)ccc21 -16.7%, CCOC(=O)C1=C(C)NC(=O)N[C@@H]1c1coc2cc(C)cc(C)c2c1=O -14.5% [at 11.4 µM], COc1ccc(OC)c(NC(=O)[C@H]2CC=CC[C@H]2C(=O)O)c1 -19.2%, COc1ccc(CNC(=O)C2CC(c3ccc(OC)cc3)=NO2)cc1 (centres undefined) 16.9%, CNc1c2c(nn1C)CCCC2 9.75%, Oc1c(Br)cc(Br)cc1CN(Cc1cc(Br)cc(Br)c1O)C1CCCCC1 -21.2% [at 11.4 µM], CO[C@H]1COC(=O)[C@H](C)NC(=O)C/C=C\[C@@H](C)[C@@H](NS(=O)(=O)c2ccc(C)cc2)COC(=O)[C@H](OCc2ccccc2)/C=C\[C@@H]1C -22.3% [at 11.4 µM], COc1cc(C2SCCCCCCCCCCSC(c3ccc(O)c(OC)c3)SCCCCCCCCCCS2)ccc1O (centres undefined) 10.3% [at 11.4 µM], CC(=O)c1cccc(NC=C2C(=O)OC3(CCCCC3)OC2=O)c1 -14%, O=C(NCCCN1CCN(C2CCCCC2)CC1)Nc1ccccc1C(F)(F)F 28.7%, CC(=O)N1CCC2(CC1)CCN(C(=O)Nc1cccc(F)c1)CC2 -1.66%, Cc1cc(C(=O)C(=O)NC(C)C)c(C)n1-c1ccc([N+](=O)[O-])cc1 -6.96%, CCS(=O)(=O)N1CCC(C(=O)NCC2CCCO2)CC1 (centres undefined) 35.7%, CC(C)C(=O)N[C@@H]1CCCN1C(=O)/C=C\c1ccccc1 -11.6% [at 11.4 µM], c1ccc(-c2ccc(N3CC4(CCNCC4)C3)cc2)cc1 -19.5%, NC(=Nc1ccccc1)NC(=O)c1nc(Cl)c(N)nc1N -6.89%, COC(Cc1nnc(SC)n1-c1ccc(Cl)cc1)OC -23.3%, CN1CCc2nc(N)nc(-c3nc(N)nc4c3CN(C)CC4)c2C1 5.01% [at 11.4 µM], CN(Cc1ccco1)c1ncncc1-c1cccc(C#N)c1 2.42% [at 2.29 µM], CC(C)CNC(=O)O -4.26% [at 11.4 µM], O=C(O)C(Cl)(c1ccccc1)c1ccccc1 -22.8% [at 11.4 µM], C[C@@H]1c2ccccc2CN1CC1=NCCN1 9.84%, COc1ccc2cc3cc(C(=O)NCCCN4CCOCC4)oc3nc2c1 -4.23%, O=S(=O)(c1cnccc1N1CCN(CCO)CC1)N1CCCC1 8.09% [at 11.4 µM], CC(=O)N[C@@H](Cc1c[nH]c2ccccc12)C(=O)OCc1cc(C(F)(F)F)cc(C(F)(F)F)c1 2.21%, Cc1ccc(C(=O)ON=C2CCN(S(=O)(=O)c3ccccc3)CC2)cc1 13.9%, Cc1ccc(S(=O)(=O)N2CCN(C(=O)CN3CCN(C)CC3)C2)cc1 -13.7%, CS(=O)(=O)N1CCC2(CCCN(C(=O)Nc3cccc(C#N)c3)C2)CC1 -4.46%, COc1ccc2c(c1)c(CC(=O)O)c(C)n2C(=O)c1ccc(Cl)cc1 6.09%, O=C(O)C[C@H](Cc1ccc2c(c1)OCO2)C(=O)O -23.6% [at 11.4 µM], CC1CN(C(=S)NC(=O)c2ccc([N+](=O)[O-])cc2)CC(C)O1 (centres undefined) -28.7%, CC(O)CN(CCC(N)=O)CCC(N)=O (centres undefined) -3.23%, COCn1c2ccccc2c2nnc(C(C)=O)nc21 13.8% [at 11.4 µM] and -8.55% [at 11.4 µM]
